# Compound activity: PubChem BioAssay, National Center for Advancing Translational Sciences (NCATS)
# PI5P4Ka inh – blocks human PI5P4K alpha kinase activity | max response, % | AID 652105 | P48426 | 330,000 compounds, 1.2% hits | PI5P4Kalpha enzyme, ADP-Glo luminescence, 60 min; hits give low values; active = max response of -50% or lower; inconclusive = between -30% and -50%; inactive = -30% or higher; note: value at the top dose of about 77 µM; % is set by controls: 0 for no effect and ±100 for the full control effect
#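 Enzyme plus substrate dispensed, test compounds pinned in, then ATP (5 microM final) added. After 60 min at RT, ADP-Glo reagent 1 for 45 min and reagent 2 for 30 min preceded luminescence imaging.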
# POLK inh – inhibitors of human DNA polymerase kappa | Q9UBT6 | Potency, µM (series often up to 107 µM), inactives show at the top dose activity, negative = inhibition, usual class: inhibitors | purified Pol kappa, fluorescent DNA synthesis assay, 10 min | AID 588579 | 400,000 compounds, 0.53% hits; note: potency is the fitted concentration of half-maximal effect; % is set by controls: 0 for no effect and ±100 for the full control effect
#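 Kinetic fluorescence readout at 0 and 10 min followed reaction start with substrate at 50 nM final. Beforehand, enzyme (10 nM Pol kappa) stood 15 min with compound at room temperature; buffer-only wells were negative controls.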
# WRN inhibitor – blocks human WRN helicase. Potency, µM (top dose mostly 114 µM), without a hit: at the top dose activity change, negative = inhibition, actives largely listed as inhibitors. WRN helicase unwinding, fluorescent forked duplex, kinetic. 360,000 compounds, 0.46% hits. AID 651768. Q14191; note: potency is the fitted concentration of half-maximal effect; % is set by controls: 0 for no effect and ±100 for the full control effect; nearly all actives have a fitted effect of over 55% in size
#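 Kinetic red-fluorescence monitoring (525/598 nm) tracks WRN helicase activity after 100 nM fluorophore-quencher forked duplex and 2 mM ATP are added to 20 nM enzyme pretreated 15 min at room temperature with compound.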
# POLB inh – DNA polymerase beta (human) inhibition; Potency, µM (top dose mostly 114 µM), without a hit: at the top dose activity change, negative = inhibition, actives largely listed as inhibitors; 340,000 compounds, 1.3% hits; Pol beta primer extension/strand displacement, fluorescence kinetic; P06746; note: potency is the fitted concentration of half-maximal effect; % is set by controls: 0 for no effect and ±100 for the full control effect
#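 10 nM enzyme + cpd, 15 min RT; start with substrate 50 nM final; read 0 min and after 10 min RT. Corrected, normalized data; 4-parameter Hill curve fit.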
# POLI inh – DNA polymerase iota (human) inhibition; Pol iota fluorescent replication assay, 10 min; 390,000 compounds, 1% hits; Potency, µM (highest dose often 115 µM), inactives show at the highest dose activity, negative = inhibition, most hits filed as inhibitors; Q9UNA4; AID 588590; note: potency is the fitted concentration of half-maximal effect
#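 Pol iota at 10 nM preincubated 15 min with compounds at room temperature; reaction started with fluorescent substrate, 50 nM final. Fluorescence read kinetically at 0 and 10 min; buffer-only wells as negative control.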
# Pol eta inh – DNA polymerase eta (human) inhibition. 390,000 compounds, 1.2% hits. recombinant Pol eta, fluorescent DNA replication assay. Potency, µM (titrated, usually from 114 µM), without a hit: at the top dose activity change, negative = inhibition, hits mostly inhibitors. AID 588591. Q9Y253; note: potency is the fitted concentration of half-maximal effect; % is set by controls: 0 for no effect and ±100 for the full control effect
#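 Pol eta (10 nM) was preincubated with compounds for 15 min at room temperature, after which fluorescent replication substrate (50 nM final) was added to start the reaction. Fluorescence was read kinetically at 0 and 10 min.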
# The depositor's hits bear a star; ? = inconclusive; . = no result given; ! = not active in a repeat; [ ] = another dose, or the depositor's remark. Rows were chosen to be rich in hits. Some 2.8% of all compounds tested hit in one or more screens of this group. Unless noted, calls come from the whole dose curve; as a rule, active = well fitted curve in the direction sought with a large enough effect; inconclusive = small, poorly fitted or top-dose-only effect, or another doubt; inactive = no such curve, though single readings can be large; an effect the other way counts as inactive or inconclusive.
SMILES,PI5P4Ka inh,POLK inh,WRN inhibitor,POLB inh,POLI inh,Pol eta inh
O=[N+]([O-])c1ccc(/C=N/N=C/c2ccc([N+](=O)[O-])o2)o1,-14,?,-17%,-26%,22µM*,?
COc1ccc(Nc2ncc(C(=O)Nc3ccc(F)cc3F)c3ccccc23)cc1,.,-16%,.,-21%,?,-27%
O=C(Cc1ccc(Cl)cc1)N/N=C/c1ccc(O)c(O)c1,-15,.,-19%,.,.,?
Cc1sc2nc(CSc3nc4ccccc4s3)[nH]c(=O)c2c1C,.,.,.,40µM*,.,.
O=C(O)c1cc2cccc([N+](=O)[O-])c2[nH]1,.,45µM*!,.,.,71µM*!,.
Clc1ccc2c(N/N=C/c3cccc(Br)c3)ccnc2c1,-69*,-11%,-17%,32µM*,-12%,2%
O=C(C[n+]1cccc2ccccc21)c1ccc([N+](=O)[O-])cc1,-65*,-11%,-36%,1%,24%,-1%
COc1cc(C(=O)Nc2nnc(-c3sccc3C)s2)cc(OC)c1OC,-6,-7%,50µM*,0%,-9%,13µM*
Cc1cc(C)c(Nc2n[nH]c(=S)s2)cc1C,-90*,.,5%,.,.,3%
CC(=O)Nc1cc([N+](=O)[O-])ccc1OCc1ccccc1,-5,-3%,6%,.,15%,-21%
CC(C)c1ccc(NC(=O)COC(=O)[C@@H]2CCCN2C(=O)c2cccs2)cc1,7,-14%,-10%,.,24%,-31%
Cc1c(Br)cc(C(=O)NCc2ccco2)c(C)c1C,?,-27%,-10%[57.1 µM],22µM*,?,?
Oc1cc(O)c2c(c1)O[C@H](c1ccc(O)c(O)c1)[C@@H](O)C2,-2,?,.,13µM*,?,28µM*!
CCOC(=O)c1ccc2c(c1)N(Cc1cccc(C(F)(F)F)c1)C(=O)c1ccccc1S2(=O)=O,.,-15%,.,-11%,16%,-8%
Cc1ccc(NC(=O)CN2C(=O)c3ccccc3Sc3ncccc32)c(C)c1,.,-17%,.,-1%,-9%,0%
Cc1cc(C)c2oc(C(=O)NCCc3ccc(S(N)(=O)=O)cc3)cc(=O)c2c1,-2,-5%,3%,-20%,34%,-6%
O=C(O)COc1c(-c2ccco2)oc2ccccc2c1=O,0,-23%,-9%,40µM*,?,-5%
CC1CCCCC1NS(=O)(=O)c1ccc(S(=O)(=O)NCc2ccncc2)cc1 (stereo unspecified),.,0%,-22%,71µM*,?,-9%
CCOC(=O)C1=C(C)N(CCCC(=O)O)C(=O)NC1C(CC)CC (stereo unspecified),-58*,-7%,6%,.,-21%,-12%
Cc1ccc(S(=O)(=O)Nc2c(O)ccc3ccccc23)cc1,-27,-11%,40µM*,.,?,-6%
Cc1ccc(-n2nc3c(N4CCC(C(=O)NCc5ccc(C)o5)CC4)nnc(C)c3c2C)cc1,-8,7%,96%,0.4µM*,?,-17%
Cc1cc(C)cc(C(=O)N/N=C/c2ccoc2)c1,?,-4%,-5%,45%,?,-16%
COc1cc(/C=C/C(=O)O)cc(S(=O)(=O)Nc2ccc3c(c2)OCO3)c1OC,-53*,14%,-5%[57.1 µM],16%,50%,-12%
CCOC(=O)NC1(NC2CCCCC2)Oc2ccccc2O1,.,79µM*,-27%,25µM*,71µM*,-1%
COc1ccc(/C=C2\SC(=S)N(CCC(=O)NCCCn3ccnc3)C2=O)cc1,2,11%,2%,-1%,-6%,-16%
Cc1cc(C)n2nc3nc(N4CCCCC4)nc(-c4ccco4)c3c2n1,-56*,32µM*,?,10µM*,?,10µM*
Cc1ccc2oc(-c3cccc(NC(=S)NC(=O)c4cccs4)c3)nc2c1,-5,4%,8%,-10%,32%,2%
O=C(CSc1nc2c(oc3ccccc32)c(=O)[nH]1)Nc1cccc(Cl)c1,.,-34%,.,71µM*,?,-13%
